Active and inactive are the calls of the source. The call rests on the fitted dose curve; in most records, active means well fitted curve in the direction sought with a large enough effect in the repeat runs; inconclusive means weak or mixed curves; inactive means flat fitted curve, though single readings scatter.
Assay: qHTS assay to test for compound auto fluorescence at 460 nm (blue) in HepG2 cell free culture (AID 720685)
Settings: Cell-free culture medium, blue autofluorescence 405/460 nm; series mostly up to 91.3 µM; fluorescence, % of fluorescent control: at the top concentration
Source text: U.S. Tox21 Program National Center for Advancing Translational Sciences [NCATS] NIH Chemical Genomics Center [NCGC] U.S. Environmental Protection Agency [EPA] National Institutes of Environmental Health Sciences [NIEHS] National Toxicology Program [NTP] U.S. Food and Drug Administration [FDA] Tox21 Assay Overview: Compound auto fluorescence often interferes with screening of the compound library against various biological targets and signaling pathways. Some of these compounds may have fluorophoric properties. Such properties may interfere with the assay outputs resulting in false positives and/or negatives. To decrease such complications and ensure the compound activities are relevant in terms of biological response, the Tox21 10K compound library was screened for auto fluorescence. From the fluorophores used as reporter signals in our screening assays, the auto fluorescence equivalencies of compounds against three fluorophores have been evaluated: Triamterene, Fluorescein and Rose Bengal sodium for blue, green and red fluorescence, respectively. The fluorescence intensities were measured using Excitation/Emission wavelengths at 405/460nm, 485/535nm and 540/590nm for blue, green and red labels, respectively. This assay includes the blue fluorescence data.
Tox21 Assay Protocol Summary: 5 uL of culture medium (MEM containing 10% FBS) per well was dispensed into black wall/clear bottom 1536-well plates using a Multidrop Combi Dispenser (ThermoFisher Scientific, Waltham, MA). After 23 nL compound or DMSO vehicle was transferred into assay plate by a pintool work station (Kalypsys, San Diego, CA), fluorescence intensities in the assay plates were measured by an Envision (PerkinElmer, Shelton, CT) plate reader using three labels for measuring blue, green and red fluorescence at […] 460, 535 and 590nm respectively.
On the % scale 0 is the no-effect control and ±100 the full control effect.

Row | SMILES | fluorescence, % of fluorescent control | Potency
1 | O=C(NN1CCCC1)NS(=O)(=O)c1ccc(Cl)cc1 | -0.0797% [at 46 µM] (inactive) | 
2 | COc1ccc(OC)c(OC)c1 | -0.0988% (inactive) | 
3 | CC(C)(C)C(=O)OCOP(=O)(COCCn1cnc2c(N)ncnc21)OCOC(=O)C(C)(C)C | 0.0009% [at 46 µM] (inactive) | 
4 | CCOc1ccc2[nH]cc(C(=O)NCc3ccccc3)c(=O)c2n1 | -0.19% (inactive) | 
5 | CN(C)CCCNCCCN | 0.234% (inactive) | 
6 | OCC1CC2CC1C1CCC(CO)C21 (stereo not given) | -0.151% (inactive) | 
7 | CCCCCCCCCCCCCCCC(=O)OC/C=C(C)/C=C/C=C(C)/C=C/C1=C(C)CCCC1(C)C |  | inactive
8 | C=CC(=O)OCCOC(=O)CCC(=O)O | -0.0264% (inactive) | 
9 | Cc1ccc(C(=O)C(C)CN2CCCCC2)cc1 (stereo not given) |  | inactive
10 | CC(C)CC=O | -0.193% (inactive) | 
11 | CC(=O)N(O)CCCCCNC(=O)CCC(=O)N(O)CCCCCNC(=O)CCC(=O)N(O)CCCCCN | 0.0393% [at 18.6 µM] (inactive) | 
12 | CN(C)CCCOc1nn(Cc2ccccc2)c2ccccc12 | -0.0147% [at 18.6 µM] (inactive) | 
13 | CCC(C)N(C)C(=O)c1cc2ccccc2c(-c2ccccc2Cl)n1 (stereo not given) | 0.146% (inactive) | 
14 | CC(=O)c1c(C)c([N+](=O)[O-])c(C(C)(C)C)c([N+](=O)[O-])c1C | 0.0326% (inactive) | 
15 | FC(F)(F)C(F)(F)C(F)(F)C(F)(F)C(F)(F)C(F)(F)CCI | 0.0601% [at 46 µM] (inactive) | 
16 | O=[N+]([O-])c1cc[n+]([O-])cc1 | -0.0892% (inactive) | 
17 | CC(O)C1CCCCC1 (stereo not given) | -0.0134% (inactive) | 
18 | Cn1c(N)nc2nc[nH]c2c1=O | 0.155% (inactive) | 
19 | C=Cc1c(C)c2cc3[nH]c(cc4nc(cc5nc(cc1[nH]2)C(C)=C5CCC(=O)O)C(CCC(=O)O)=C4C)c(C)c3C=C | 0.0201% [at 46 µM] (inactive) | 
20 | Oc1ccc(O)c2c(O)cccc12 | -0.0151% (inactive) | 

Row | SMILES | fluorescence, % of fluorescent control | Potency
21 | Cc1ccccc1N=Nc1ccc(N=Nc2c(O)ccc3ccccc23)c(C)c1 | -0.0119% [at 46 µM] (inactive) | 
22 | CNS(=O)(=O)Cc1ccc2[nH]cc(CCN(C)C)c2c1 | 0.0198% [at 46 µM] (inactive) | 
23 | O=C(O)C(c1ccc(Cl)cc1)c1ccc(Cl)cc1 | -0.0711% (inactive) | 
24 | Cn1sccc1=O | -0.0392% (inactive) | 
25 | CC(=O)CC(=O)c1ccccc1 | 0.0254% (inactive) | 
26 | Cc1occc1S | 0.118% (inactive) | 
27 | CN1CCC(=C2c3ccccc3CCc3sccc32)CC1 | 0.0661% [at 46 µM] (inactive) | 
28 | CCCC[C@H]1CN(CC2CCOCC2)C(=O)OC12CCN(C1(C)CCN(C(=O)c3c(C)ncnc3C)CC1)CC2 | 0.45% (inactive) | 
29 | CN1CCC[C@@H]1c1cccnc1 | 0.0053% [at 46 µM] (inactive) | 
30 | CCN(CC)C(C)=O | -0.0339% [at 95.7 µM] (inactive) | 
31 | CC(C)NCC(O)COc1ccc(CC(N)=O)cc1 (stereo not given) | -0.0324% (inactive) | 
32 | CCCCCCCCN(C)C | 0.0176% (inactive) | 
33 | Nc1ccc(C(=O)Nc2ccccc2N)cc1 | 0.0093% [at 46 µM] (inactive) | 
34 | Cc1ccc2c(ccc3ccccc32)c1 | 0.0696% (inactive) | 
35 | CC1CCc2cc(F)cc3c(=O)c(C(=O)O)cn1c23 (stereo not given) | 0.0186% [at 46 µM] (inactive) | 
36 | CN(C)CC[C@@H](c1ccc(Br)cc1)c1ccccn1 | 0.0822% [at 46 µM] (inactive) | 
37 | C[C@H](CCC(=O)O)[C@H]1CC[C@H]2[C@@H]3[C@H](O)C[C@@H]4C[C@H](O)CC[C@]4(C)[C@H]3CC[C@]12C |  | inactive
38 | C=CC[N+]1([C@H]2C[C@H]3[C@@H]4CC[C@H]5C[C@H](OC(C)=O)[C@@H](N6CCCCC6)C[C@]5(C)[C@H]4CC[C@]3(C)[C@H]2OC(=O)CC)CCCCC1 | 4.85% [at 46 µM] (inactive) | 
39 | C[C@@H](C1=C(CCN(C)C)Cc2ccccc21)c1ccccn1 | 0.213% [at 46 µM] (inactive) | 
40 | CC(=O)NCCCS(=O)(=O)O |  | inactive
